Unmarked numbers belong to inactive results. Activity calls are given as the source filed them.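 Rule for the calls: active = inhibition above the hit cutoff set in the earlier primary screen (cut at about 27% in these data); inactive = the rest.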

Chain of Protein phosphatase methylesterase 1 (Homo sapiens) (Q9Y570 whole entry, looked up): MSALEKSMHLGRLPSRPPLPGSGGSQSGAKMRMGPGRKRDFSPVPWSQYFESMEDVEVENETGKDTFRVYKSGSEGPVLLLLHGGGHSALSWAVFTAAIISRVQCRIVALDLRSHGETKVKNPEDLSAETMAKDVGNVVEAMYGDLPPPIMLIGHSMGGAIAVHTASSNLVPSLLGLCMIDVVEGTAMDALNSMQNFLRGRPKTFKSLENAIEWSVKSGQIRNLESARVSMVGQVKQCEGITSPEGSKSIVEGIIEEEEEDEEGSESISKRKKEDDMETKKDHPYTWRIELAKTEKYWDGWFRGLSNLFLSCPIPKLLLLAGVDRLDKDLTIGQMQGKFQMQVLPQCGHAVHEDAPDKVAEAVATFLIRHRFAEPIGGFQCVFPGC

The assay concerns the target Protein phosphatase methylesterase 1 (Homo sapiens) (UniProt Q9Y570). Put plainly: human PME-1 methylesterase inhibition confirmation – biochemical, fluorescence polarization, FP-Rh probe, triplicate (AID 2171).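 Note: 0% = enzyme with DMSO and 100% = wells lacking PME-1.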 The note with it: recombinant PME-1, FP-Rh probe fluorescence polarization; at 5.9 µM; stronger effect = higher value. (In fluorescence polarisation assays a small probe gives low polarisation when free and higher when bound to something large.)
Consider `CCCCN(CC)CCCNC(=O)c1cn(CC)c2ccc(S(=O)(=O)N3CCc4ccccc4C3)cc2c1=O`, for which the inhibition is 59.1% (active).

In the case of `Oc1c(Br)cc(Br)c(/C=N/n2c(-c3ccccc3)n[nH]c2=S)c1Br`, the inhibition is 45.5% (active).

For the molecule `O=C(O)CSc1cc(NS(=O)(=O)c2ccc(Br)cc2)c2ccccc2c1O`, the inhibition is 3.78%.

`O=C(COc1ccccc1C(=O)N/N=C\c1ccc(O)c(O)c1)N/N=C/c1ccc(O)c(O)c1`: the inhibition was -40.9%.

On to `Nc1nonc1N/N=C/c1c(O)ccc2ccccc12`, for which the inhibition was 23.6%.

`O=C(Nc1ccc([N+](=O)[O-])cc1)Nc1ccc2[nH]c(=O)[nH]c2c1`: the inhibition is -15.6%.

On to `Cc1oc(-c2ccc3ccccc3c2)nc1CN(C)C(C)c1ccncn1` (stereo not given), for which the inhibition was 4.93%.

For the molecule `COc1cc2c(cc1NC(=O)Nc1cccc(C)c1)oc1ccccc12`, the inhibition is 12.2%.

As for `O=C(O)c1ccccc1N/N=C/c1cc(Br)cc(Br)c1O`, the inhibition is 43.7% (active).

Take `COc1cc2[nH]c3c(N4CCN(c5ccc(Cl)cc5)CC4)ncnc3c2cc1OC`: the inhibition was 74.9% (active).

Turning to `Cc1cc(N(C)C)ccc1N=Nc1ccc2ncccc2c1`, the inhibition was 42.3% (active).

Regarding `COc1ccc(NC(=S)NNc2ccc(S(=O)(=O)Nc3ccccc3C(=O)O)cc2[N+](=O)[O-])cc1`, the inhibition is 44.9% (active).

On to `C=CCCC(=O)Nc1nc(C)c(-c2csc(Nc3ccc(Cl)cc3)n2)s1`, for which the inhibition was 48.2% (active).

As for `CCCCCCn1c(=O)[nH]c2nc3cc(N)ccc3nc2c1=O`, the inhibition was 37.6% (active).

`O=C(O)c1ccc(N/N=C/c2cn(Cc3ccccc3F)c3ccccc23)cc1`: the inhibition is 93.4% (active).

Regarding `COc1ccc(N=Nc2nc(-c3ccccc3)c(-c3ccccc3)[nH]2)cc1`, the inhibition was 10.8%.

For `Nc1c(C(=O)Nc2ccccc2)sc2nc(-c3ccco3)ccc12`, the inhibition is 59.5% (active).

For `CCc1ccc2nc(SCC(=O)N3CC(=O)Nc4ccccc43)c(C#N)cc2c1`, the inhibition was 15.3%.

Consider `Cn1c(=O)c(NCCc2ccccc2)c2c3c(cccc31)C(=O)c1ccccc1-2`, for which the inhibition was 177% (active).

As for `COc1cc(OC)c2cc(C(=O)N/N=C/c3ccccc3O)[nH]c2c1`, the inhibition is 19.1%.

Regarding `O=C(NC(C(=O)N/N=C/c1cc([N+](=O)[O-])ccc1O)c1n[nH]c(=O)c2ccccc12)c1ccccc1` (stereo not given), the inhibition is 58.3% (active).

For the molecule `Oc1ccc(-c2cnc(-c3ccc(O)cc3)nc2)cc1`, the inhibition is 16.1%.

As to `O=C(O)CSc1cc(NS(=O)(=O)c2ccc(Cl)cc2)c2ccccc2c1O`, the inhibition is 14.2%.

For `Cc1ccccc1NC1=C/C(=N\S(=O)(=O)c2cccs2)c2ccccc2C1=O`, the inhibition is 38.4% (active).

As to `CCCCCCC(=O)N1CCC(c2nc3c(nnn3Cc3ccccc3Cl)c(=O)[nH]2)CC1`, the inhibition was 21.9%.

For the molecule `O=[N+]([O-])c1ccc(C2Nc3cccc4cccc(c34)N2)cc1`, the inhibition is 35.9% (active).

Consider `CCN(CC(=O)Nc1c(F)cccc1F)C(=O)CCc1ccc(OC)cc1`, for which the inhibition was 6.49%.

`Nc1[nH]n(-c2ccccc2)c(=O)c1N=Nc1ccc2c(c1)OCO2`: the inhibition was 39.8% (active).

For the molecule `O=C(N/N=C/c1c(Cl)[nH]c2ccccc12)c1ccc2c(c1)OCCO2`, the inhibition was 20.6%.

Take `C/C(=N/Nc1nc(-c2ccccc2F)nc2ccccc12)c1ccccc1O`: the inhibition is 3.91%.

`COc1ccc(/C=c2\s/c(=C/C(=O)c3ccc(C)cc3)[nH]c2=O)c(OC)c1`: the inhibition is 18.9%.

As for `CC1CCCCN1S(=O)(=O)c1ccc(C(=O)Nc2ccccc2-c2nc3ccccc3[nH]2)cc1` (stereo not given), the inhibition was 8.87%.

In the case of `C=CCOc1ccc(/C=N/NC(=O)c2cc3c(OC)cc(OC)cc3[nH]2)cc1`, the inhibition is 24.4%.

As for `COc1ccc(O)c(-c2cc(-c3cccc(Br)c3)n[nH]2)c1`, the inhibition is 23.7%.

As to `C/C(=N/NC(=O)c1cc2ccccc2cc1O)C1C(=O)c2ccccc2C1=O`, the inhibition was 68.6% (active).

Turning to `Cc1cc(C(=O)CC#N)c(C)n1-c1ccc(OC(F)F)cc1`, the inhibition was 45.9% (active).

In the case of `Cc1ccc(Nc2cc(C)c3c(O)cccc3n2)cc1C`, the inhibition is 26.7% (active).

Consider `COc1ccc(/C=N/Nc2snc(SC)c2C#N)cc1OC`, for which the inhibition was 24.9%.

`CCOC(=O)c1ccc(Nc2nc(N)c3cc(OC)c(OC)cc3n2)cc1`: the inhibition is 27.9% (active).

As for `CNS(=O)(=O)c1cc(C(=O)OCC(=O)NC2CCCc3ccccc32)ccc1Cl` (stereo not given), the inhibition was 24.4%.

By inhibition is commonly meant the change of the read-out against control, counted positive when it falls.
